# In PubChem BioAssay (NCI):
# About 83,000 compounds went through this panel and 20% of them were active in at least one assay; those are over-represented in the sample as a whole.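 A percent growth of 40 corresponds to 60% growth inhibition; 0 means no net growth; -100 means all cells died. Active threshold: below 10.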 Unmarked numbers belong to inactive results. Calls of active or inactive are those of the source.
# Tested on: RXF 393 renal
# Experiment: NCI-60 one-dose screen, 48 h (100 = growth as untreated, 0 = no growth, -100 = all killed)
# Settings: 10 µM unless noted
row,SMILES,growth
1,CCCCOc1ccc(NC(=O)n2nc(NC(C)=O)c3cc(NC(C)=O)ccc32)cc1,95.6%
2,CSc1ncnc2c1ncn2C1CCCO1 (configuration not stated),131%
3,Oc1ccccc1N=Cc1c(O)ccc2ccccc12,79.2%
4,Cn1c2ccccc2c2c3[nH]c(=O)[nH]c(=O)c3c3c4ccccc4n(C)c3c21,6.48% (active)
5,CCOC(=O)c1c2ncccc2n2c(=O)n(-c3ccc(Cl)cc3)nnc12,104%
6,O=C(COc1cccc(/C=C2/Oc3ccccc3C2=O)c1)Nc1nccs1,2.9% (active)
7,NS(=O)(=O)c1ccc(Nc2nc3n[nH]c(Nc4ccccc4)c3c(=O)[nH]2)cc1,115%
8,OCCNCCNc1c2ccccc2nc2ccccc12,102%
9,COc1ccc(OCC(=O)Nc2ccc(-c3nc4ccccc4s3)cc2C)cc1,115%
10,CCCCNP1(NCCCC)=NP(NCCCC)(NCCCC)=NP(NCCCC)(NCCCC)=NP(NCCCC)(NCCCC)=N1,16.5%
11,COCCCN=C(N)c1ccc(NC(=O)c2ccc(C(=O)Nc3ccc(C(N)=NCCCOC)cc3)cc2)cc1,142%
12,Cn1c2ccccc2c2c3c(c4c5ccccc5[nH]c4c21)C(=O)N(N)C3=O,67.9%
13,CCN(CC)Cc1cc(Nc2c3ccccc3nc3cc(Cl)ccc23)ccc1O,-91.4% (active)
14,COc1nc2c(cc1S(=O)(=O)c1ccccc1)CCc1c-2cnn1-c1ccc(Cl)cc1,96.2%
15,CN(CC(=O)N(Cc1ccc(C2CCCCC2)cc1)c1ccc(C(=O)NO)cc1)S(=O)(=O)c1c(F)c(F)c(F)c(F)c1F,71.2%
16,COc1cc(-c2nc3ccccc3s2)ccc1NC(=O)COc1ccc(Cl)cc1,66.3%
17,CSc1[nH]c2ncnc(N)c2c1C#N,151%
18,O=C1Nc2c(ccc(Cl)c2Cl)/C1=C/c1cc(Br)c(O)c(Br)c1,75.9%
19,NS(=O)(=O)N(c1cc(C(F)(F)F)cc(C(F)(F)F)c1)C1CCN(Cc2ccc(F)cc2)CC1,41.7%
20,COc1nc2c(cc1S(=O)(=O)c1ccccc1)CCc1c-2cnn1Cc1ccccc1,38.8%
21,CN1CCN(Cc2ccc(NC(=O)c3[nH]ncc3Nc3ccnc4ccsc34)cc2)CC1,-44.9% (active)
22,CC1(C)CC(C(=O)OCCCCCCCCCCC[P+](c2ccccc2)(c2ccccc2)c2ccccc2)C(C)(C)N1O (configuration not stated),-68.8% (active)
23,C=CC[N+]1(CC)CCN=C1CCCCCCCCCCCCCCCCC (configuration not stated),-90.3% (active)

# Tested on: SF-268 CNS
# Experiment: as above
# Settings: 10 µM unless noted
row,SMILES,growth
1,CC(=O)Nc1ccc2c(c1)c(NC(C)=O)nn2C(=O)Nc1ccc(Cc2ccccc2)cc1,46.6%
2,Cc1ccc2c(c1)O/C(=C\c1cccc(OCC(=O)c3ccccc3)c1)C2=O,103%
3,Nc1nc(SCc2ccccc2)c2ncn(C3CCCC3)c2n1,121%
4,Cn1c2ccccc2c2c3c(c4c5ccccc5n(CCCCCC#N)c4c21)C(=O)N(O)C3=O,12.2%
5,CCN(CC)Cc1cc(Nc2c3ccc(Cl)cc3nc3c(C)cccc23)ccc1O,-79.8% (active)
6,CS(=O)(=O)c1ccc(-c2cnc3ccc(-c4cccc(S(C)(=O)=O)c4)nn23)cc1,36.3%
7,COc1ccc(CCN2CCCn3c2nc2ccccc2c3=O)cc1,56.9%
8,CC#CC#Cc1cccc(=O)o1,50.4%
9,c1ccc2c(Nc3cccc4ccccc34)cccc2c1,72.7%
10,c1ccc(CSc2ncnc3nc[nH]c23)nc1,109%
11,O=C(O)c1cccnc1Br,110%
12,COc1ccc(-c2cc(-c3cccnc3)nc3sc4c(=O)n(-c5ccc(C)cc5)cnc4c23)cc1OC,100%
13,CNC(=O)c1cc(Oc2ccc3nc(NC(=O)Nc4ccc(CN5CCOCC5)c(C(F)(F)F)c4)sc3c2)ccn1,34.9%
14,CCN(CC)CCCC(C)NCCCNc1cccc2cccnc12 (configuration not stated),86.6%
15,CCCCN(CCCC)Cc1c(C)[nH]c2cc(OC)ccc2c1=O,95.5%
16,O=C1C[C@H](Sc2nc(-c3ccc(F)cc3)cc(C(F)(F)F)n2)[C@H]2CO[C@@H]1O2,101%
17,CCCCOc1ccc(NC(=O)n2nc(NC(C)=O)c3cc(NC(C)=O)ccc32)cc1,127%
18,CSc1ncnc2c1ncn2C1CCCO1 (configuration not stated),115%
19,Oc1ccccc1N=Cc1c(O)ccc2ccccc12,78.4%
20,Cn1c2ccccc2c2c3[nH]c(=O)[nH]c(=O)c3c3c4ccccc4n(C)c3c21,32.4%

row,SMILES,growth
1,CCOC(=O)c1c2ncccc2n2c(=O)n(-c3ccc(Cl)cc3)nnc12,72.3%
2,O=C(COc1cccc(/C=C2/Oc3ccccc3C2=O)c1)Nc1nccs1,30.3%
3,NS(=O)(=O)c1ccc(Nc2nc3n[nH]c(Nc4ccccc4)c3c(=O)[nH]2)cc1,97%
4,OCCNCCNc1c2ccccc2nc2ccccc12,55.9%
5,COc1ccc(OCC(=O)Nc2ccc(-c3nc4ccccc4s3)cc2C)cc1,94.3%
6,CCCCNP1(NCCCC)=NP(NCCCC)(NCCCC)=NP(NCCCC)(NCCCC)=NP(NCCCC)(NCCCC)=N1,25.8%
7,COCCCN=C(N)c1ccc(NC(=O)c2ccc(C(=O)Nc3ccc(C(N)=NCCCOC)cc3)cc2)cc1,103%
8,Cn1c2ccccc2c2c3c(c4c5ccccc5[nH]c4c21)C(=O)N(N)C3=O,45.8%
9,CCN(CC)Cc1cc(Nc2c3ccccc3nc3cc(Cl)ccc23)ccc1O,-76.9% (active)
10,COc1nc2c(cc1S(=O)(=O)c1ccccc1)CCc1c-2cnn1-c1ccc(Cl)cc1,104%
11,CN(CC(=O)N(Cc1ccc(C2CCCCC2)cc1)c1ccc(C(=O)NO)cc1)S(=O)(=O)c1c(F)c(F)c(F)c(F)c1F,87%
12,COc1cc(-c2nc3ccccc3s2)ccc1NC(=O)COc1ccc(Cl)cc1,29.4%
13,CSc1[nH]c2ncnc(N)c2c1C#N,113%
14,O=C1Nc2c(ccc(Cl)c2Cl)/C1=C/c1cc(Br)c(O)c(Br)c1,75.7%
15,NS(=O)(=O)N(c1cc(C(F)(F)F)cc(C(F)(F)F)c1)C1CCN(Cc2ccc(F)cc2)CC1,79.9%
16,COc1nc2c(cc1S(=O)(=O)c1ccccc1)CCc1c-2cnn1Cc1ccccc1,82.2%
17,CN1CCN(Cc2ccc(NC(=O)c3[nH]ncc3Nc3ccnc4ccsc34)cc2)CC1,20.3%
18,CC1(C)CC(C(=O)OCCCCCCCCCCC[P+](c2ccccc2)(c2ccccc2)c2ccccc2)C(C)(C)N1O (configuration not stated),-92.9% (active)
19,C=CC[N+]1(CC)CCN=C1CCCCCCCCCCCCCCCCC (configuration not stated),-83.4% (active)
